Laboratory results taken from PubChem BioAssay AID463115 (University of Pittsburgh Molecular Library Screening Center, 2010).
Hit rate of the full screen: of about 220,000 compounds, about 130 (0.059%) were called active. The sample holds actives, similar compounds and a random draw of the others, so the mix is not that of the screen. Rule as the data show it: active = inhibition above about 25%; inactive = the rest.

Molecular target: Furin (Homo sapiens) (UniProt P09958)
Test: human furin inhibitors, primary screen, biochemical, fluorescence intensity (AID 463115)
Details: purified furin, fluorogenic substrate cleavage, hits give high values; at 30 µM unless noted

Sequence of Furin (Homo sapiens) (P09958 108-714 limits assumed): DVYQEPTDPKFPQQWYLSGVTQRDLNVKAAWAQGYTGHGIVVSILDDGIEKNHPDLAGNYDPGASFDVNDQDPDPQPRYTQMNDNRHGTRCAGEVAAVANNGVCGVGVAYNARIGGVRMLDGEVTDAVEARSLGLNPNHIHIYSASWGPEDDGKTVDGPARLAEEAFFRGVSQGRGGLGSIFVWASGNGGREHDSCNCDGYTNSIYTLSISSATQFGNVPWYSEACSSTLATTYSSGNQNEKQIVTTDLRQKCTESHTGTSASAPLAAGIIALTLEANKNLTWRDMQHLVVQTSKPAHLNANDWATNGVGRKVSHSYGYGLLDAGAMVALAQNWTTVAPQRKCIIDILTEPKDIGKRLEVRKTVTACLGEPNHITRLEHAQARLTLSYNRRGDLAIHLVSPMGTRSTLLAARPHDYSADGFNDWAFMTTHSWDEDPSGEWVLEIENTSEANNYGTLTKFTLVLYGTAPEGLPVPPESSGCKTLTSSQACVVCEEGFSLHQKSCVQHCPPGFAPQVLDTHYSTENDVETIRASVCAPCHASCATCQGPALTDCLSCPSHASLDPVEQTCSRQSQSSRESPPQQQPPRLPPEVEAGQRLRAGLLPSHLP

inhibition, inactive:
O=C(c1cccc([N+](=O)[O-])c1)N1CCN(C(=O)c2ccco2)CC1 -10.7%, CC(C)(C)NC(=O)NC(=O)COC(=O)Cc1ccc(Cl)cc1Cl -11.5%, O=C(CSc1nc2ccc([N+](=O)[O-])cc2[nH]1)c1ccc(Cl)cc1 -10.5%, NNC(=O)c1cnn(-c2ccccc2)c1C(F)(F)F -29%, Cn1c(=O)n(C)c2cc(NS(=O)(=O)c3ccc(F)cc3)ccc21 -20.7%, O=C(NN1C(=O)C2C(C1=O)C1C=CC2C12CC2)c1ccccc1Cl (centres undefined) -7.61%, COC(=O)c1ccc(C(=O)OC)c(NC(=S)N2CCN(c3ccc(F)cc3)CC2)c1 -22.8%, O=C(CC1SCCNC1=O)Nc1ccc(Cl)c(Cl)c1 (centres undefined) -21.8%, S=c1[nH]nc(NCCc2ccccc2)s1 -19.4%, Cc1ccc(-n2nc3cc(Cl)c(NC(=O)c4ccco4)cc3n2)cc1 -6.45% [at 20 µM], O=C(C1=C[C@H](c2coc3ccccc3c2=O)C[C@H](OCc2ccc(CO)cc2)O1)N1CCN(Cc2ccccc2)CC1 -22.1%, CC(C)(C)c1nc2ccccc2c(=O)n1N1C(=O)c2ccccc2C1=O -15.6% [at 20 µM], C=C(C)C(=O)O[C@H]1C/C(C)=C\C(=O)/C=C(\C)[C@H](O)[C@@H]2OC(=O)C(=C)[C@@H]21 -5.36%, Cc1ccc(NC(=O)C(=O)NCc2ccco2)c(C)c1 -25.7%, COc1ccc(CCNc2cc(C)nc3c(-c4ccc(Cl)cc4)c(C)nn23)cc1OC 9.61%, CC(C)Oc1ccccc1C(=O)NC(CO)C(=O)O (centres undefined) -21.8%, O=C(CNC(=O)COc1ccccc1)NCCc1ccccn1 -14%, CCC(=O)N(Cc1cc2ccccc2[nH]c1=O)c1ccc(OC)cc1 -11.6%, C/C=C/C(=O)Nc1ccc(N2CCN(c3ccc(C(F)(F)F)cn3)CC2)nc1 -27.8%, CCOc1ccc(Oc2nc(C)cc(OC)n2)nn1 -13.8%, CC1=C(C)C(=O)OC(C(C)C2CCC3C4CC=C5CC(OC6OC(COC7OC(CO)C(O)C(O)C7O)C(O)C(O)C6O)CC(O)C5(C)C4CCC23C)C1 (centres undefined) -28.1%, CN(C)/N=C/c1cn(-c2ccccc2)nc1-c1cccnc1 1.34%, Cc1ccc(-c2cc(C(F)(F)F)n3ncc(C(=O)N4CCCCC4c4cccnc4)c3n2)cc1 (centres undefined) -31.6%, CNC(=S)N/N=C/c1cn(Cc2ccc(C)cc2)c2ccccc12 -4.13%, O=C(c1ccc(OC2CCN(C(=O)c3cccnc3)CC2)cc1)N1CCCCCC1 -20.3%, C[n+]1ccc(/C=C/c2c[nH]c3ccccc23)cc1 3.06%, COc1ccc(NS(=O)(=O)c2ccc(Oc3c(C#N)cccc3C#N)cc2)cc1 -15.9%, C/C(=N\Nc1nc2ccccc2[nH]1)c1cccs1 -12.4%, C=CCOc1ccc(/C=N/NC(=O)C(C)Sc2ccccn2)cc1OCC (centres undefined) -21.6%, CC(=O)C1=C(C)NC(=O)NC1c1cc(Br)ccc1OCC#N (centres undefined) -17.2% [at 20 µM], NNc1nc2c(Cl)cccc2s1 -15.9%, COCCNc1nc2nonc2nc1N1CCCC1c1nccs1 (centres undefined) -8.2%, Cn1c(SCC(=O)c2ccc(F)cc2)nnc1-c1ccccn1 -22.4%, CCC1C=C(c2ccccc2)C=CN=C1N(CC)CC (centres undefined) -18.4%, CCO[C@H]1OC(C(=O)N2CCCCCCC2)=C[C@@H](c2ccc(C(F)(F)F)cc2)[C@@H]1CCCO -28%, Cc1ccc(NC(=S)N(CCN(C)C)Cc2cccs2)cc1C -9.92%, COc1cc(C)c(S(=O)(=O)N2CCOCC2)c(C)c1C -15.3%, CC(C)(C)C(=O)OCc1nc(-c2ccc(O)c(O)c2)cs1 -19.6%, Cc1cc(Cl)c(S(=O)(=O)N(C)C)cc1OCC(N)=O -12.9% [at 20 µM], CC1=C(C)CC(C(=O)NC(C)CCc2ccccc2)C(C(=O)O)C1 (centres undefined) -15%, Cc1ccc(N(C(=O)Cc2cccs2)C2C=CS(=O)(=O)C2)cc1Cl (centres undefined) -2.17%, CCOC(=O)/C(=C\c1ccc([N+](=O)[O-])cc1)C(=O)c1cc(C(C)=O)c(Nc2ccccc2)s1 -2.4%, CC(C)c1cc(C(N)=O)c(NC(=O)c2cccc(COc3ccc(Br)cc3)c2)s1 -15.1% [at 20 µM], CCCN(CCC)CC(O)COc1ccccc1C(=O)Nc1ccccc1 (centres undefined) -22.6%, O=C(O)/C(=C/c1cccnc1)NC(=O)c1ccccc1 -17.1%, Cn1c(SCC(=O)Nc2ccc(Cl)cc2)nc(O)cc1=O -15%, Clc1ccc(-c2nnc(-c3ccccc3)nc2N2CCSCC2)cc1 -4.61% [at 20 µM], CCOc1ccc(NC(=S)NC(=O)/C=C/c2ccc(OC)cc2)c([N+](=O)[O-])c1 -14.6%, CC(C)(C)NC(=O)c1cccc(NC(=O)Cc2ccc(Br)cc2)c1 -14.8%, CC(C)CCN1CCN(Cc2ccc(C(F)(F)F)cc2)CC1CCO (centres undefined) -11.2%, COc1ccc(C2=NOC3(CC(=O)N(c4ccc(Cl)cc4)C3=O)C2)c(OC)c1 (centres undefined) -21.1% [at 20 µM], Cc1cc(NC(=O)CSc2nc3ccccc3n2CC(C)C)no1 -16.9%, CCCCNC(=O)OC(C)CNC(=O)OC (centres undefined) -9.97% [at 20 µM], CCC(C)(C)NC(=O)C(c1cccc(OC)c1OC)N(CC(C)C)C(=O)CCC(=O)Nc1cc(C)on1 (centres undefined) -14.8%, CCC(=O)Nc1sc(C(=O)Nc2ccccc2)c(C)c1C(=O)OC -21.3%, O=c1[nH]c(CCl)nc2cc(-c3ccc(Cl)cc3)sc12 -0.616% [at 20 µM], O=C(Nc1nccs1)C1CCN(S(=O)(=O)c2ccc(Cl)c(C(F)(F)F)c2)CC1 -14.1% [at 20 µM], C=CCOC(=O)C1=C(C)NC(C)=C(C(=O)OCC=C)C1c1cccs1 -8.1% [at 20 µM]

inhibition, active:
Cc1cc(N=CC2=C(O)CCCC2=O)no1 42.3%
